# Screening data as filed in PubChem.
# Sampled rows, rich in hits. Any-hit rate of the full collection: about 0.82%.
# IP6K1 inhibitor: inhibitors of human IP6K1; Q92551; IP6K1 kinase, ADP-Glo luminescence, 2 h; active compounds read low; activity change, % (series mostly up to about 58 µM); actives 0.81% (n = 140,000); in the data active means activity change below about -25%
#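 ADP-Glo luminescence measures ADP made by human IP6K1 during a 2 h RT reaction with ATP/IP6 (mix at 1.3 mM/130 uM); top library doses 57.5 and 19.1 uM final.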
# GPT2 inhibitor: inhibitors of human GPT2 alanine aminotransferase; Recombinant GPT2, coupled pyruvate oxidase/HRP Amplex Red fluorescence; Potency, µM (doses to about 57.7 µM), without a hit: top-dose activity change, negative = inhibition, hits mostly inhibitors; actives 0.25% (n = 100,000); further: potency means the concentration at half of the fitted maximal effect; nearly all actives have a fitted effect of over 60% in size
# Target sequence (Q8TD30 whole entry, looked up): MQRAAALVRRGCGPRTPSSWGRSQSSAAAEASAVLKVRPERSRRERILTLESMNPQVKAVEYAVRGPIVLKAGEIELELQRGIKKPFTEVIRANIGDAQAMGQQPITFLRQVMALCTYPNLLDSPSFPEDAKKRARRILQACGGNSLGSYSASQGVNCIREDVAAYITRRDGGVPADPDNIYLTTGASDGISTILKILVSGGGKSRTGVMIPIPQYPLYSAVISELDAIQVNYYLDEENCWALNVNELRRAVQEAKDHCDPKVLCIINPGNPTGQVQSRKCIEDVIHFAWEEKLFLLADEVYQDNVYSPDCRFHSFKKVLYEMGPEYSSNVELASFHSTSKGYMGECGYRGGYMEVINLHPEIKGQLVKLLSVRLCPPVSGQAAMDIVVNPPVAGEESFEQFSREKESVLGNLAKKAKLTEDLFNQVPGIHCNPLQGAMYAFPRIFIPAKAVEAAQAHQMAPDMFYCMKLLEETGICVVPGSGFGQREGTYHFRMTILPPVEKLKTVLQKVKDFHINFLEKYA
#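 Inhibition is scored from Amplex Red fluorescence generated when pyruvate oxidase and HRP act on pyruvate released by GPT2. Reactions contain 10ng/uL enzyme, 250uM a-KG and 2mM L-alanine and run 30 min at room temperature.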
# IP6K1 conf: human IP6K1 inhibition, confirmatory. AID 1645852. Potency, µM (highest dose often 49 µM), without a hit: at the top dose activity change, negative = inhibition, hits mostly inhibitors. actives 13% (n = 1,200). shares compounds with IP6K1 inhibitor. recombinant IP6K1 kinase, ADP-Glo luminescence, 2 h; further: potency means the concentration at half of the fitted maximal effect; nearly all actives have a fitted effect of over 65% in size
# * hit, by the source's call; i = inactive; ? = inconclusive; . = not tested or not shown; [ ] = another dose, or the depositor's remark. Unless noted, the call rests on the fitted dose curve; in most records, active means well fitted curve in the direction sought with a large enough effect; inconclusive means small, poorly fitted or top-dose-only effect, or another doubt; inactive means no such curve, though single readings can be large; an effect the other way counts as inactive or inconclusive. On the % scale 0 is the no-effect control and ±100 the full control effect.
SMILES,IP6K1 inhibitor,GPT2 inhibitor,IP6K1 conf
CCc1ccc(N2CC(c3noc(-c4nccc5ccccc45)n3)CC2=O)cc1 (configuration not stated),5.8,i,.
CCCNC(=O)NC[C@H]1O[C@@H]2C[C@@H](CC(=O)NCc3nccn3C)O[C@@H]2[C@@H]1O,-5.7,-3.4%[88.5 µM],.
CCN1CCN(C(=O)c2nc3sccn3c2-c2cccnc2)CC1,13.1,-11.9%[88.5 µM],.
CC(=O)OCC1=C(C(=O)O)N2C(=O)[C@@H](NC(=O)CSc3ccncc3)[C@H]2SC1,-42.1*,-11.5%,.
Cc1ccc(C(=O)NC2CCCN(c3ccc4nnc(C)n4n3)C2)cc1 (configuration not stated),-6.3,.,.
O=C(O)c1ccccc1O,-4.5,i,.
O=C1c2cnc(-c3cccc(CO)c3)nc2OCCN1c1ccccc1,-40.3*,-5.9%[88.5 µM],?
Cn1nc(-c2ccc(C(F)(F)F)cc2)nc2c(=O)n(C)c(=O)nc1-2,-40.6*,?,?
Cc1cccc(OCCCCn2c(C3CC(=O)N(c4ccccc4Cl)C3)nc3ccccc32)c1 (configuration not stated),-5.5,.,.
Cc1ccc(C(=O)Nc2ccc(CN3CCN(C)CC3)c(C(F)(F)F)c2)cc1C#Cc1cnc2cccnn12,22.4,?,.
CC1CCN(C(=O)C2(c3ccc(NC(=O)C4CC4)cc3)CCCCC2)CC1,9.4,-3.6%,.
CCn1c2ccccc2c2cc(Nc3ccnc(NCCCN4CCOCC4)n3)ccc21,-7.0,i,.
COCc1cc(C)nc2sc3c(c12)NC(c1ccc(O)c(OC)c1)N(c1ccccc1)C3=O (configuration not stated),-7.1,.,.
CCOC(=O)c1c(C)[nH]c(C)c1S(=O)(=O)N(C)CC(=O)Nc1cc(Cl)ccc1OC,-27.9*,.,.
CCc1noc(-c2cn(C3CCN(C(=O)c4cccc(C#N)c4)CC3)nn2)n1,13.3,-14.9%,.
O=C1CCN(S(=O)(=O)c2ccccc2)CCCC(C(=O)NCCCN2CCOCC2)CCN1 (configuration not stated),3.2,4.5%,.
Cc1ccc(CNc2oc(-c3ccc(COc4ccc(C)cc4)o3)nc2C#N)cc1,2.5,.,.
O=C(N[C@@H]1CN(Cc2ccc(F)cc2)C[C@H]1CO)c1cccnc1,4.8,-15.8%,.
Oc1ccc(NCc2ccc(OCc3ccccc3)cc2)cc1,-0.7,.,.
CN(C)C(=O)c1cc(-c2ccccc2F)nc2c1cnn2C,-3.0,.,.
O=C1CCN(C(=O)c2ccccc2)CCCC(C(=O)N2CCc3ccccc32)CCN1 (configuration not stated),-7.1,i,.
COc1ccc(N2CC3CCC(C2)N3Cc2ccccc2)cc1,1.8,?,.
COCCN(C)C[C@@H]1CN(C(=O)c2ccc(-c3ccccc3)n2C)C[C@@H]1CO,-33.8*,i[11.5 µM],-14.5%
CO/N=C(\C(=O)N[C@@H]1C(=O)N2C(C(=O)O)=C(CSc3nc(=O)c(O)nn3C)CS[C@H]12)c1csc(N)n1,-78.9*,-3.2%,?
CC(C)(C)CN1CCOC[C@H]1c1ncc(-c2ccc(F)cc2)[nH]1,2.8,i,.
SMILES,IP6K1 inhibitor,GPT2 inhibitor,IP6K1 conf
COc1cccc(NC(=O)CN2CCCN(S(=O)(=O)c3ccc(Br)cc3)CC2)c1,-19.2,.,.
COc1ccccc1-n1c(=O)c(C(=O)N2CCN(C(=O)N(C)C)CC2)nc2cccnc21,8.3,i,.
CC(=O)Nc1ccc(-n2c(CCC(=O)O)ccc2-c2ccc(C)cc2)cc1,15.9,.,.
CCNC(=O)N1CCOc2ccc(CCC(=O)Nc3ccc(F)cc3F)cc2C1,-2.8,-4.7%,.
COc1cccc(-n2nc(C(=O)O)cc2-c2ccc(C3CCCCC3)c(Cl)c2)c1,-38.2*,-5.0%,.
Cc1cnc(Nc2ccc(N3CCN(C)CC3)cc2)nc1Nc1cccc(S(=O)(=O)NC(C)(C)C)c1,.,19.3µM*,.
COc1ccccc1-c1cnc(Nc2ccc3c(c2)OCCO3)c2c1CCO2,-25.7*,-21.6%[88.5 µM],-17.4%
COc1cccc(C(=O)N2CCCC(c3nn(-c4ccccc4)c(=O)[nH]3)C2)c1 (configuration not stated),6.8,i,.
COCCN(C)C[C@@H]1CN(C(=O)c2c(-c3ccccc3)ccnc2C)C[C@@H]1CO,2.1,-1.6%,.
O=C(COc1ccccc1)N1CC[C@H]2COC(=O)N2c2cc(F)ccc2C1,2.0,i,.
O=C(O)CCc1nc2ccccc2[nH]1,-17.3,i,.
Cc1[nH]c(/C=C2\C(=O)Nc3ccc(S(=O)(=O)N(C)c4cccc(Cl)c4)cc32)c(C)c1C(=O)N1CCN(C)CC1,15.3,i,.
CCOC(=O)c1ccc(O)c(O)c1,16.0,28.2µM*,.
COCc1cn(C[C@H]2C[C@@H](NS(=O)(=O)CC(C)C)[C@H](O)[C@@H]2O)nn1,11.3,?,.
O=C(c1ccccc1)N1CCC(c2nn(-c3ccccc3)c(=O)[nH]2)CC1,5.6,i,.
CCC(C(=O)N1CCN(c2cc(Cl)ccc2C)CC1)n1nc(C)n2c(cc3occc32)c1=O (configuration not stated),-25.9*,.,2.1%
Cc1[nH]c(C=C2C(=O)Nc3ccc(S(=O)(=O)Cc4c(Cl)cccc4Cl)cc32)c(C)c1C(=O)N1CCC[C@H]1CN1CCCC1,.,-0.5%,-11.5%
